The record followed here is PubChem BioAssay (NCATS).

Records with an inconclusive call do not appear. Unmarked numbers belong to inactive results. The source made the active and inactive calls. Calls follow the shape of the dose curve; as a rule, active = well fitted curve in the direction sought with a large enough effect; inconclusive = small, poorly fitted or top-dose-only effect, or another doubt; inactive = no such curve, though single readings can be large; an effect the other way counts as inactive or inconclusive.

The nature of experiment [1]: P-glycoprotein substrates identified in KB-8-5-11 adenocarcinoma cell line, qHTS therapeutic library screen (AID 1346987). Also: nearly all actives have a fitted effect of over 65% in size. As to activity change, negative = cytotoxicity: series mostly up to about 44 µM. In outline:
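In this qHTS, P-gp-rich KB-8-5-11 cells received library compounds across a concentration range. Viability was quantified by luminescence after 72 h at 37 degree C.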

Experiment [2] concerns Zika virus NS2B-NS3 protease (unlinked complex). Briefly: Primary screen GU Rhodamine qHTS for Zika virus inhibitors: Unlinked NS2B-NS3 protease assay (AID 1347159). Also: nearly all actives have a fitted effect of over 60% in size. Also: potency is read from the fitted curve at half-maximal effect. The essentials:
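Enzyme 25 nM in Tris-HCl pH 8.0 + 0.01% Tween 20; compounds up to 114 microM, 15 min RT dark; + Rhod110 substrate 1.5 microM; read t0 and 15 min; delta fluorescence → % inhibition → 4-parameter Hill fit.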

Experiment [3] has as its system Zika virus NS2B-NS3 protease (linked construct). Briefly: Primary screen NINDS Rhodamine qHTS for Zika virus inhibitors (AID 1347160). Also: nearly all actives have a fitted effect of over 55% in size. Also: potency is read from the fitted curve at half-maximal effect. The essentials: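 Enzyme (25 nM, linked NS2B-NS3) was preincubated 15 min with compound in 10 mM Tris-HCl pH 8.0, 0.01% Tween 20. Rhodamine110 substrate (1.5 microM) was then added and fluorescence read at start and after 15 min.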
% is scaled to controls: 0 for no effect and ±100 for the full control effect.

For the compound `CCNC(=O)C1CC(F)(c2ccc(CN3CCCC3)c(F)c2)C1` (configuration not stated), the Potency entry in experiment [1], in experiment [2] and in experiment [3] was “inactive” in each case.
For the compound `CC(C)C(NC(=O)c1ccc(O)cc1)C(=O)N1CCCC1C(=O)Nc1c(O)cccc1C(=O)O` (configuration not stated), the Potency entry in experiment [1], in experiment [2] and in experiment [3] was “inactive” throughout.
As to `CCN(CCN(C)C)C(=O)CNCc1cc(C(N)=O)ccn1`, the Potency result in experiment [1], in experiment [2] and in experiment [3] was “inactive” in each case.
Regarding `C[C@H]1[C@H](C)CC[C@]2(C(=O)O)CC[C@]3(C(=O)O)C(=CCC4[C@@]5(C)CC[C@H](O[C@@H]6O[C@@H](C)[C@H](O)[C@@H](O)[C@H]6O)C(C)(C)C5CC[C@]43C)[C@H]12` (some centres not stated), the Potency entry in experiment [1], in experiment [2] and in experiment [3] was “inactive” each time.
As for H-DPPDPDRFYGMM-NH2, the Potency entry in experiment [1], in experiment [2] and in experiment [3] was “inactive” throughout.
Consider `CNc1nc(C)nc(N[C@H]2CCC[C@@H](C(=O)NCc3ccc(C#N)cc3C(F)(F)F)C2)n1`, for which the Potency entry in experiment [1], in experiment [2] and in experiment [3] was “inactive” each time.
`CCC/C=C1\OC(=O)C2=C1CCC(O)C2O` (configuration not stated): the Potency result in experiment [1], in experiment [2] and in experiment [3] was “inactive” throughout.
Regarding `COc1cccc2c1c(O)c(C(=O)N(C)c1ccc(C(F)(F)F)cc1)c(=O)n2C`, the Potency result in experiment [1], in experiment [2] and in experiment [3] was “inactive” each time.
As for `CC1=C[C@@H]2[C@H]3[C@@H]4O[C@@](C)(CC[C@H]4O)[C@H]3CC(=O)[C@]23C(=O)N[C@@H](CC(C)C)[C@@H]3[C@@H]1C`, the Potency result in experiment [1], in experiment [2] and in experiment [3] was “inactive” throughout.
Take `COC(=O)C1C(O)CCC2CN3CCc4c([nH]c5ccccc45)C3CC21` (configuration not stated): the Potency result in experiment [1] and in experiment [3] was “inactive” in each case. For the same compound, the Potency in experiment [2] is 12.6 µM (active).
In the case of `CS(=O)(=O)c1ccccc1N1CCN(c2nc3c(c(=O)[nH]2)CSCC3)CC1`, the Potency entry in experiment [1], in experiment [2] and in experiment [3] was “inactive” each time.
For the compound `CCC(C)/C=C(C)/C=C/C(=O)C1CCC(O)C(C)(O)C1=O` (configuration not stated), the Potency entry in experiment [1] is “inactive”. The Potency in experiment [2] is 17.8 µM (active); in experiment [3] it was 25.1 µM (active).
Take `COc1c(C)c(OCC=C(C)C)cc2c1CNC2=O`: the Potency result in experiment [1], in experiment [2] and in experiment [3] was “inactive” each time.
On to `CC(NC(=O)c1ccccc1N)C(=O)O` (configuration not stated), for which the Potency result in experiment [1], in experiment [2] and in experiment [3] was “inactive” in each case.
As for `C[C@@H]1O[C@@H](O[C@H]2[C@H](OC(=O)[C@]34CCC(C)(C)C[C@H]3C3=CCC5[C@@]6(C)C[C@@H](O)[C@@H](O)[C@@](C)(CO)C6[C@H](O)C[C@@]5(C)[C@]3(C)CC4)OC[C@H](O)[C@@H]2O)[C@H](O)[C@H](O)[C@H]1O[C@@H]1OC[C@@H](O)[C@H](O[C@H]2O[C@H](C)[C@@H](O)[C@H](O)[C@@H]2O)[C@H]1O` (some centres not stated), the activity change, negative = cytotoxicity in experiment [1] is 2.85% [at 9.29 µM]. Further, the Potency entry in experiment [2] and in experiment [3] was “inactive” throughout.
Take `CC(=O)OC1C(O)C(C)(O)C(/C=C/C(=O)O)C2(C)CCCC(C)(C)C12` (configuration not stated): the Potency entry in experiment [1], in experiment [2] and in experiment [3] was “inactive” each time.
With `COc1cc(/C=C/C(=O)O)ccc1O[C@@H]1O[C@H](CO)[C@@H](O)[C@H](O)[C@H]1O[C@@H]1OC[C@](O)(CO)[C@H]1O`, the Potency entry in experiment [1], in experiment [2] and in experiment [3] was “inactive” in each case.
As to `O=C(/C=C/c1ccc(O)cc1)O[C@H]1[C@H](OC2CCCCC2O)O[C@H](CO)[C@@H](O)[C@@H]1O` (some centres not stated), the Potency entry in experiment [1], in experiment [2] and in experiment [3] was “inactive” in each case.
`C=C1[C@@H]2CC[C@@]3(C)[C@H](c4ccoc4)OC(=O)C[C@]13O[C@H]1CC(=O)C(C)(C)[C@H](C(O)C(=O)OC)[C@]12C` (some centres not stated): the Potency result in experiment [1], in experiment [2] and in experiment [3] was “inactive” throughout.
On to `CC[C@H]1OC(=O)[C@H](C)C(=O)[C@H](C)[C@@H](OC2O[C@H](C)C[C@H](N(C)C)[C@H]2O)[C@@H](C)C[C@@H](C)C(=O)/C=C/[C@]1(C)O` (some centres not stated), for which the Potency result in experiment [1], in experiment [2] and in experiment [3] was “inactive” each time.
With `CCC1=C(C)C(=O)C(C)CC12C(=O)CCC2C(=O)O` (configuration not stated), the Potency result in experiment [1], in experiment [2] and in experiment [3] was “inactive” in each case.
For `C[C@]1(OC(=O)/C=C/c2ccccc2)C[C@@H](O)[C@]2(O)C=CO[C@@H](O[C@@H]3O[C@H](CO)[C@@H](O)[C@H](O)[C@H]3O)[C@@H]21`, the Potency entry in experiment [1], in experiment [2] and in experiment [3] was “inactive” in each case.
As for `C/C=C/C1OC2=C(C(=O)OC2(C)O)C(O)C1O` (configuration not stated), the Potency result in experiment [1], in experiment [2] and in experiment [3] was “inactive” in each case.
Take `COc1ccc(/C=C/C(=O)O[C@@H]2[C@@H](OC(C)=O)[C@@H](OC(C)=O)[C@H](O[C@H]3[C@@H]4C=CO[C@@H](O[C@@H]5O[C@H](CO)[C@@H](O)[C@H](O)[C@H]5O)[C@@H]4[C@@]4(CO)O[C@@H]34)O[C@H]2C)cc1`: the Potency result in experiment [1], in experiment [2] and in experiment [3] was “inactive” throughout.
